# Laboratory results from PubChem BioAssay AID589 (National Center for Advancing Translational Sciences (NCATS), 2007).
# The whole screen tested about 59,000 compounds, of which about 6,200 (11%) were called active. Not shown: some 9% with an inconclusive outcome. Rule as the data show it: active = max dye-equivalent concentration above about 10 nM; inconclusive = mostly about 1.1 nM to 9.6 nM; inactive = weaker than that. The entries come from a sample that favours actives as a whole.
# Assay: qHTS Assay for Spectroscopic Profiling in 4-MU Spectral Region
# Settings: compound autofluorescence, 340/450 nm, 4-MU equivalents; hits give high values
# Text: NIH Molecular Libraries Screening Centers Network [MLSCN] NIH Chemical Genomics Center [NCGC] […] Occasionally, the artifactual effect may originate from the compounds own spectral or other biophysical properties which generally tend to track its assay concentration. Pre-screening/profiling the library with respect to the compounds spectral properties should help one exclude false positives early on. While the most informative fluorescent profiling data set is obtained by performing a full excitation and emission scan of each well by using a monochromator-based plate reader, such an approach is practical only on a very limited scale as scanning each well requires long time. An alternative approach, applied here, is to perform plate reader scans using selected excitation and emission wavelength pairs to generate a multidimensional relational database that correlates compound concentration and the respective relative fluorescence intensity at a given wavelength set. A standard curve of 4-methylumbelliferone (4-MU) present on each plate as six-point concentration series, was used to compute a normalized fluorescence response, termed dye-equivalent concentration, for each compound at each concentration.
# NCGC Assay Protocol Summary: Buffer: 100 mM Tris buffer, pH 8.0 Dye standard plate: The wells in columns 1 through 4 of a Kalypsys polypropylene 1536-well compound plate were filled with standard solutions of fluorophore corresponding to the spectral region of interest. Solutions of 4-MU were placed in the following wells: A1, B1: 3 mM, A2, B2: 300 uM, A3, B3: 30 uM, A4, B4: zero (DMSO), C1, D1: 3 uM, C2, D2: 900 nM, C3, D3: 300 nM, C4, D4: zero (DMSO). Assay Steps: Six uL of buffer were dispensed to 1536-well Greiner black plates. Compounds and dye standards (23 nL) were transferred via Kalypsys PinTool. The plates were incubated for 15 min at room temperature, and then read on ViewLux (Perkin-Elmer) High-throughput CCD imager using 340 nm and 450 nm excitation and emission filter set. Keywords: NIH Roadmap, MLSCN, MLI, MLSMR, qHTS, NCGC, Fluorescent Profiling, 4MU, 4-MU
row,SMILES,max dye-equivalent concentration
1,CC(C)OCCCNc1nc2c(c(=O)n(Cc3ccccc3F)c(=O)n2C)n1C,inactive
2,CCOC(=O)c1sc(N(Cc2ccccc2)C(=O)CN2C(=O)CN(C)C2=O)nc1C,inactive
3,CCC(CC)C(=O)Nc1cc(C(=O)OC)cc(C(=O)OC)c1,inactive
4,Cc1cc(N2CCCCC2)nc2ccc(Cc3ccc4nc(N5CCCCC5)cc(C)c4c3)cc12,45 nM (active)
5,Cn1c(CCN2CCCCCC2)nc2cc(NC(=O)Nc3ccccc3)ccc21,inactive
6,O=C(Oc1ccc2c(c1)CN(Cc1ccccc1)CO2)c1ccccc1,inactive
7,c1ccc(CCc2nc(-c3ccncc3)no2)cc1,inactive
8,Cn1c(=O)c(-c2ccccc2)nc2cnc(N3CCNCC3)nc21,270 nM (active)
9,Cc1ccc(-c2noc(CCC(N)=O)n2)cc1,inactive
10,Fc1ccc(-c2ccc(-c3nn4c(-c5ccco5)nnc4s3)o2)cc1,51 nM (active)
11,O=C(Cn1nnc(-c2ccccc2)n1)NCc1ccc2c(c1)OCO2,inactive
12,CCOC(=O)CCCNC(=O)CN1C(=O)NC(CCc2ccccc2)C1=O (centres undefined),inactive
13,Cn1c(Cc2csc(N)n2)nnc1SC/C=C/c1ccccc1,inactive
14,Cc1ccccc1NC(=O)c1cc(S(=O)(=O)N2CCOCC2)cs1,inactive
15,O=C1CC(c2ccccc2)C(=O)N1c1cccc(O)c1 (centres undefined),inactive
16,O=C(Nc1c(Cl)cccc1Cl)C1CCC1,inactive
17,COc1ccc(OC)c(N=Cc2c(O)[nH]c3ccccc23)c1,59 nM (active)
18,CCN(CCCCOC(=O)c1ccc(OC)c(OC)c1)C(C)Cc1ccc(OC)cc1 (centres undefined),inactive
19,COCc1nnc(NC(=O)CS(=O)(=O)Cc2ccccc2)s1,inactive
20,CC(=O)Nc1ccc(-c2nn3c(C)nnc3s2)cc1C,inactive
21,CCOc1ccc(C(C)C)cc1S(=O)(=O)n1nc(C)cc1C,inactive
22,CCN(CC(=O)Nc1ccc2c(c1)OCCO2)Cc1cc(=O)oc2cc(C)c(C)cc12,inactive

row,SMILES,max dye-equivalent concentration
1,O=C(c1cccs1)N1CCCC(c2nc(-c3ccc(F)cc3)no2)C1 (centres undefined),inactive
2,O=C1[C@@H]2C(Cc3ccc(O)cc3)NC3(C(=O)Nc4ccc(F)cc43)[C@@H]2C(=O)N1c1ccc(F)cc1 (some centres undefined),inactive
3,O=S(=O)(O)c1nc2ccccc2n1Cc1ccc(Cl)cc1,inactive
4,COCCNc1nc(-n2nc(C)cc2C)nc2sc3c(c12)CCCC3,920 nM (active)
5,Cc1onc(-c2ccccc2)c1C(=O)N1CCOCC1,inactive
6,COCCOC(=O)C1=C(C)Nc2nc(C)nn2C1c1ccccc1 (centres undefined),inactive
7,O=C1CN(C(=O)COC(=O)C2CC(=O)N(Cc3ccco3)C2)c2ccccc2N1 (centres undefined),inactive
8,COc1ccc2nc(NC3=NCN(CC4CCCO4)CN3)nc(C)c2c1 (centres undefined),92 nM (active)
9,O=c1c2ccccc2nnn1CSc1nc2sc3c(c2c(=O)n1CC1CCCO1)CCC3 (centres undefined),inactive
10,c1ccc(-c2oc3ncnc(N4CCOCC4)c3c2-c2ccccc2)cc1,11 nM (active)
11,CCNC(=O)c1c(O)c2cccc3c2n(c1=O)CC3,17 nM (active)
12,CCCCCCn1c(CN2CCCC(C)C2)nc2c1c(=O)n(C)c(=O)n2C (centres undefined),inactive
13,COC(=O)c1cccc(NC(=O)CSc2nc(C)cc(=O)[nH]2)c1,inactive
14,CC1=C(C(=O)OC2CCCCC2)C(c2cccnc2)n2ncnc2N1 (centres undefined),inactive
15,Cc1cc(C)n(-c2nc(SCC(=O)N3CCCC3)c3c4c(sc3n2)CCCC4)n1,inactive
16,CC(C)NC(=O)N1CC[C@@]2(CCCN(C(=O)c3cccn3C)C2)C1,inactive
17,NC(=NC(=O)c1ccccc1)C1=C(O)CCC1=O,inactive
18,O=C1CCC(C(=O)Nc2ccc(OC(F)F)cc2)N1 (centres undefined),18 nM (active)
19,CCOC(=O)c1cc(C)sc1NC(=O)C1CCC1,inactive
20,Cc1nc(NCc2ccccc2)c(C(N)=O)c2c1COC(C)(C)C2,100 nM (active)
21,COC(=O)COc1ccc2oc(=O)cc(C)c2c1,25 nM (active)
22,COC(=O)c1cc(C(=O)OC)cc(N2C(=O)CC(N3CCN(c4ccccc4)CC3)C2=O)c1 (centres undefined),inactive

row,SMILES,max dye-equivalent concentration
1,COCCn1c(=O)c(CCc2ccccc2)nc2cncnc21,83 nM (active)
2,Cc1nc2cnc(N3CCN(C)CC3)nc2n(C[C@H]2CCCO2)c1=O,48 nM (active)
3,O=c1c(-c2ccc(F)cc2)nc2cncnc2n1-c1ccccc1,inactive
4,COc1ccc(CCNS(=O)(=O)c2ccc(F)cc2)cc1OC,inactive
5,CC1CCCN(c2ccc(C(=O)NCCc3ccccc3)cn2)C1 (centres undefined),inactive
6,CS(=O)(=O)N1CCC2(CC1)CN(Cc1ccccc1)C2,inactive
7,COc1ccccc1N1CCN(Cc2nnnn2CCc2ccccc2)CC1,inactive
8,CCOC(=O)N1CCN(C(=O)C2CCN(c3ncnc4c3sc3cccc(F)c34)CC2)CC1,18 nM (active)
9,COc1ccc(CNC(=O)c2cc3c(=O)n4ccccc4nc3n(CC3CCCO3)c2=N)cc1 (centres undefined),270 nM (active)
10,Cc1cc(-n2nc(C)cc2C)n2ncc(-c3ccccc3)c2n1,inactive
11,CNC(=O)CSc1nnnn1-c1ccc(C)cc1C,inactive
12,COC(=O)[C@@H](NC(=O)NCc1cccc(OC)c1)C(C)C,inactive
13,CCCC(=O)Nc1cccc(-c2cn3ccsc3n2)c1,inactive
14,CCn1c(COc2cccc(OC)c2)nnc1SCC(=O)N1CCOCC1,inactive
15,Cc1ccc(S(=O)(=O)NCc2nc3ccccc3c(=O)n2N)cc1,inactive
16,O=C(c1ccco1)N1CCC2(CC1)CN(c1ncccn1)C2,inactive
17,O=C(Nc1ccc2c(c1)OCCO2)c1ccncc1,inactive
18,Cc1ccc(S(=O)(=O)N2CCC(C(=O)OCC(=O)N3CC(=O)Nc4ccccc43)CC2)cc1,inactive
19,Cc1ccc(S(=O)(=O)NCCN2CCOCC2)cc1C,inactive
20,O=C(O)CN(Cc1ccco1)S(=O)(=O)c1ccc(F)cc1,inactive
21,COc1ccccc1N1CCN(C(=O)Cn2nnc(-c3cccs3)n2)CC1,inactive
22,Cn1c(=O)c2c(nc(OCc3cccnc3)n2Cc2ccccc2)n(C)c1=O,inactive

row,SMILES,max dye-equivalent concentration
1,CCOC(=O)c1c(-n2cnnn2)sc(C)c1C,inactive
2,COc1cccc(N2CC(C(=O)Nc3c(C)cccc3C)CC2=O)c1 (centres undefined),20 nM (active)
3,Cc1ccc2c(c1)c1ncn(CCC3=CCCCC3)c(=O)c1n2C,38 nM (active)
4,CCOC(=O)c1c(C)[nH]c(C(=O)NCc2ccccc2OC)c1C,inactive
5,Cc1cc2c(cc1C)NC1=C(N2)O[C@H](c2c[nH]c3ccc(COc4ccccc4)cc23)C1=O,inactive
6,CCN(CC)S(=O)(=O)c1cccc(C(=O)NCC(=O)OCC(=O)NCc2ccccc2)c1,inactive
7,COc1ccc(-c2c3c(=O)n(C)c(=O)n(C)c3cn2-c2cccc(OC)c2)cc1,12 nM (active)
8,N#Cc1c2c(c(N3CCN(CCO)CC3)n3c1nc1ccccc13)CCCC2,26 nM (active)
9,CCOC(=O)NCc1ccc2c(c1)OCO2,inactive
10,CCNS(=O)(=O)c1ccc(NC(=O)Nc2cccc(C(F)(F)F)c2)cc1,inactive
11,CN1C(=O)C[C@H](c2ccccc2)C1=O,inactive
12,C=CCn1c(COc2ccccc2C)nnc1SCC(=O)O,inactive
13,Cc1nonc1OCCn1nnnc1N,inactive
14,O=C1CCCc2c1[nH]c1ccc(Br)cc21,inactive
15,COCCCN1C(=O)c2ccc(C(=O)Nc3ccc(OC)cc3OC)cc2C1=O,inactive
16,COc1c(C(=O)N2CCCC2)ccc2ccccc12,inactive
17,O=S(=O)(O)c1ccc(O)c2ncccc12.O=S(=O)(O)c1ccc(O)c2ncccc12.[Zn],inactive
18,O=c1cc(-c2ccccc2)[nH]c2nc(Cl)ccc12,76 nM (active)
19,N#Cc1nc(-c2ccc(OCc3ccccc3)cc2)oc1NCCCN1CCOCC1,inactive
20,O=C(c1ccccc1-c1ccccc1)N1CCOCC1,inactive
21,CCCCCC(=O)Nc1ccc2oc(-c3ccncc3)nc2c1,23 nM (active)
22,O=C(COc1ccccc1F)NC1CC1,inactive

row,SMILES,max dye-equivalent concentration
1,O=C(Nc1cnn(Cc2ccc(Cl)cc2)c1)C1CCCC1,inactive
2,Cc1c(C(=O)NCCN2CCOCC2)sc2nc(-c3ccc(F)cc3)cn12,inactive
3,O=C(NCCC1=CCCCC1)C1CCN(Cc2cnn(-c3ccccc3)c2-n2cccc2)CC1,inactive
4,COc1ccc(CNc2ncnc3ccc(-c4cccnc4)cc23)c(OC)c1,inactive
5,CCOC(=O)c1sc(=S)n2c1[nH]c(=O)c1ccc(C(=O)OC)cc12,inactive
6,CCOc1ccc(CCNC(=O)C2CCN(c3ccc(N4CCOCC4)nn3)CC2)cc1OCC,410 nM (active)
7,CCN1C(=O)C(C(=O)NC(C)c2ccccc2)C2CC1(C)Oc1ccccc12 (centres undefined),inactive
8,C[C@@H]1C[C@H]2[C@@H]3C[C@H](F)C4=CC(=O)C=C[C@@]4(C)[C@]3(F)[C@H](O)C[C@]2(C)[C@@]1(O)C(=O)CO,inactive
9,CC(=O)/C(=N\N=C(N)N)c1ccccc1,inactive
10,Cc1nc(-c2ccc(NC(=O)c3cccs3)cc2)cs1,220 nM (active)
11,O=c1oc2c(CN3CCCCC3)c(O)ccc2c2c1CCCCC2,12000 nM (active)
12,Cc1noc(COc2ccccc2OCC(O)CNC(C)(C)C)n1 (centres undefined),inactive
13,CC(Sc1nc2ccccc2c(=O)n1Cc1ccco1)C(=O)c1ccccc1 (centres undefined),inactive
14,COc1cccc(CN2C(=O)CCC2(C)C(=O)NC2CCCCCC2)c1 (centres undefined),inactive
15,CCn1c(COc2ccc(OC)cc2)nnc1SCC(=O)Nc1cc(OC)ccc1OC,inactive
16,COc1ccc(-c2n[nH]c(C)c2-c2ccc(OC)c(OC)c2)c(O)c1,inactive
17,CC(=O)c1ccc(N2C(=NC(=O)C(C)C)SC3CS(=O)(=O)CC32)cc1 (centres undefined),inactive
18,CC(=O)OC(C(=O)NC1CCCCC1)c1ccccc1 (centres undefined),inactive
19,O=C1NC(c2cc3c(cc2Cl)OCO3)Oc2ccccc21 (centres undefined),inactive
20,CCCCCn1c(SCCC(C)C)nc2c1c(=O)[nH]c(=O)n2C,inactive
21,C[C@H](NC(=O)OC(C)(C)C)c1nnc(SCC(N)=O)o1,inactive
